The source of these data is ChEMBL document CHEMBL1961873, “Compounds: GSK PKIS; Assays: Nanosyn kinase panel” (2012).

Broadly, the inhibition is the relative decrease from the control value, in per cent.

Experiment [1] concerns the target T1, 3-phosphoinositide-dependent protein kinase 1 (Homo sapiens) (UniProt O15530).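 Also: values are mean inhibition of PDK1.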
T1 sequence (whole entry): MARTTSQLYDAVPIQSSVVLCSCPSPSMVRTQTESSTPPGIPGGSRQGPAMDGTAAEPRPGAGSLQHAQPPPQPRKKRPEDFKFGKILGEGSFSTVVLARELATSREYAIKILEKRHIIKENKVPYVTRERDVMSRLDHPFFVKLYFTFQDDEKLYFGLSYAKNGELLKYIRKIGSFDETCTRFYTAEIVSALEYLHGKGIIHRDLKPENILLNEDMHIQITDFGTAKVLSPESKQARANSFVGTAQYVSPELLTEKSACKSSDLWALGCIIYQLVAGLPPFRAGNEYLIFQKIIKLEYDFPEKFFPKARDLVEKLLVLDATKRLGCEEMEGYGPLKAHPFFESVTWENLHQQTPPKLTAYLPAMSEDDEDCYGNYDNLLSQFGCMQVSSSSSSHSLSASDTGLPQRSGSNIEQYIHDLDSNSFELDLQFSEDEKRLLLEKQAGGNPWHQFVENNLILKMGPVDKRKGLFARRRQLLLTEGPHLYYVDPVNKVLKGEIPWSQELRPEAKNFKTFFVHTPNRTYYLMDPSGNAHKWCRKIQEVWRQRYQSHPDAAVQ
The settings on record: at 0.1 µM.

The target in experiment [2] is cAMP-dependent protein kinase catalytic subunit alpha (Homo sapiens) (UniProt P17612). The following applies: at 0.1 µM.
Experiment [3] shares this target. The settings on record: at 1 µM.
In experiment [4] the target is Protein kinase C alpha type (Homo sapiens) (UniProt P17252). The settings on record: at 0.1 µM.
Experiment [5] has the same target. The following applies: at 1 µM.
The target in experiment [6] is Protein kinase C beta type (Homo sapiens) (UniProt P05771). The settings on record: at 0.1 µM.
The target is the same in experiment [7]. The settings on record: at 1 µM.
Experiment [8] concerns the target Protein kinase C eta type (Homo sapiens) (UniProt P24723). The following applies: at 0.1 µM.
For experiment [9] the target is unchanged. The following applies: at 1 µM.
Experiment [10] has as its target Protein kinase C gamma type (Homo sapiens) (UniProt P05129). The settings on record: at 0.1 µM.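 Also: values are mean percent inhibition of PKC gamma.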

Chain of Protein kinase C beta type (Homo sapiens) (P05771 2-671 limits assumed): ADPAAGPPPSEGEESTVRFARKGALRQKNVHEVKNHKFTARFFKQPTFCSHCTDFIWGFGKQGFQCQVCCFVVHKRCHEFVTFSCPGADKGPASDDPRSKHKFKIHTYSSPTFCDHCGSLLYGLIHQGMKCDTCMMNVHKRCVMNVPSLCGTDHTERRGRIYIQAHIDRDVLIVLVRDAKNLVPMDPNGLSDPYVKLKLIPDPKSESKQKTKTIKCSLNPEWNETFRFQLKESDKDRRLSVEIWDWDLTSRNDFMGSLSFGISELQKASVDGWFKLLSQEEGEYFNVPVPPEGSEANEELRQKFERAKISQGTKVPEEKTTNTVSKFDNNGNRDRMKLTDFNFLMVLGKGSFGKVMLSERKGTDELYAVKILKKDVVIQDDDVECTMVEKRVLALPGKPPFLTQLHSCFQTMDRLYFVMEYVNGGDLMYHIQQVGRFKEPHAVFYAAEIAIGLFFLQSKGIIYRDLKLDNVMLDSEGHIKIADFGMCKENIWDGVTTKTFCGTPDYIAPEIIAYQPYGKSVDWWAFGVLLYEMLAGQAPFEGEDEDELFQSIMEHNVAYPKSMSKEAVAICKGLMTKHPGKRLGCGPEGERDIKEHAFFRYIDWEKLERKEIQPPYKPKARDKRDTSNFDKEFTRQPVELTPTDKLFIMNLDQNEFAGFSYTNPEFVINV
Chain of Protein kinase C eta type (Homo sapiens) (P24723 whole entry): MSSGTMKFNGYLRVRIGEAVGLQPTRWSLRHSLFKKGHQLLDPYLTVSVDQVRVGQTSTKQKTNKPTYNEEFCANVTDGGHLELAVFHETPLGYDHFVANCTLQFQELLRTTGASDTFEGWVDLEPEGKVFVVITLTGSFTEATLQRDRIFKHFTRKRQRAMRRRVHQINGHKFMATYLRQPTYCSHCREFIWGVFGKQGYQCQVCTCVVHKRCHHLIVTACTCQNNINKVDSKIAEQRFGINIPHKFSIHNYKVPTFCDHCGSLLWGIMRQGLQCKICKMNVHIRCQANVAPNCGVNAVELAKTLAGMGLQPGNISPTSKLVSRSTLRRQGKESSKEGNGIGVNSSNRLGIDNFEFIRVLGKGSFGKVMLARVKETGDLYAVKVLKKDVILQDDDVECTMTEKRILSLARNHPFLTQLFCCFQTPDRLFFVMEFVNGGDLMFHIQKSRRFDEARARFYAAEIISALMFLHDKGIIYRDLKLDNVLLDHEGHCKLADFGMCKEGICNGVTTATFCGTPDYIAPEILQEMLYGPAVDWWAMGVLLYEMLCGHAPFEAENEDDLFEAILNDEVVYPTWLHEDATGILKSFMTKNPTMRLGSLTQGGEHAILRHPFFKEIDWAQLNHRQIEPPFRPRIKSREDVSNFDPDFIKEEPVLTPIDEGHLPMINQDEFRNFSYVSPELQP

As for `C[C@@H](Oc1cc(-n2cnc3ccc(OC4CCN(C)CC4)cc32)sc1C(N)=O)c1ccccc1Cl`, the inhibition was 0.63% in [1]; -1.89% in experiment [2]; -4.19% in experiment [3]; -3.4% in experiment [4]; 0.64% in experiment [5]; 0.95% in experiment [6]. Further, the inhibition was found to be 3.55% in experiment [7], 2.46% in experiment [8], 4.62% in experiment [9] and 0.71% in experiment [10].

As to `NC(=O)Cc1ccccc1Oc1nccc(-c2c(-c3ccc(F)cc3)ncn2C2CCNCC2)n1`, the inhibition in experiment [1] is 1.03%; in [2], 1.37%; in [3] it was 0.93%; in experiment [4], 0.35%; in experiment [5] it was 1.51%; in [6], -0.44%. Also, the inhibition amounted to 3.18% in [7], 3.28% in experiment [8], 0.22% in experiment [9] and 4.12% in experiment [10].

On to `COc1cc(Nc2ncc(-c3ccccc3)o2)cc(OC)c1OC`, for which the inhibition is -0.87% in experiment [1]; -0.33% in experiment [2]; -0.26% in experiment [3]; -0.31% in experiment [4]; 1.1% in experiment [5]; -1.34% in [6]. The inhibition in experiment [7] is 2.43%; in experiment [8], -0.81%; in experiment [9], -4.38%; in [10], -1%.

As to `C[C@@H](Oc1cc(-n2cnc3ccc(OCC4CCN(C)CC4)cc32)sc1C(N)=O)c1ccccc1Cl`, the inhibition in experiment [1] was 2.77%; in [2] it was 3.4%; in [3] it was -1.07%; in [4], 1.11%; in experiment [5], 5.2%; in experiment [6], 1.4%. In addition, the inhibition in [7] came to 3.67%; in experiment [8], 5.52%; in experiment [9], 5.34%; in [10] it was 3.17%.

Turning to `CN1CCN(CCCNc2nc3ccc(Oc4ccc(NC(=O)Nc5cc(C(F)(F)F)ccc5F)cc4)cc3[nH]2)CC1`, the inhibition in [1] is 2.91%; in [2], -1.46%; in experiment [3] it was -0.98%; in [4], -2.39%; in experiment [5], -1.52%; in experiment [6] it was 2.13%. Also, the inhibition in [7] was 1.42%; in experiment [8] it was 1.27%; in experiment [9] it was 1.68%; in experiment [10], 1.25%.

Take `O=C(Nc1n[nH]c2cc(-c3ccccc3)ccc12)C1CC1`: the inhibition was 1.51% in experiment [1]; 1.89% in experiment [2]; 2.35% in experiment [3]; 0.99% in experiment [4]; 1.87% in [5]; -0.78% in experiment [6]. Also, the inhibition in experiment [7] amounted to 4.47%; in experiment [8], 2.72%; in [9], 2.77%; in [10], 1.69%.

On to `CS(=O)(=O)CCNCc1cc(-c2cc3c(Nc4ccc(OCc5cccc(F)c5)c(Cl)c4)ncnc3s2)cs1`, for which the inhibition in experiment [1] was found to be 2.06%; in experiment [2] it was 1.96%; in [3], 1.98%; in experiment [4], 0.73%; in experiment [5] it was 1.44%; in [6] it was 0.43%. The inhibition in experiment [7] amounted to 1.19%; in [8] it was 5.83%; in experiment [9], 7.05%; in [10] it was 2.95%.

As to `Fc1ccc(-c2nc3n(c2-c2ccncc2)CCS3)cc1`, the inhibition in [1] is 1.88%; in experiment [2], -0.98%; in [3], 0.45%; in [4], -2.53%; in [5], -1.43%; in experiment [6] it was 0.64%. In addition, the inhibition in experiment [7] was 9.28%; in experiment [8], 4.25%; in experiment [9] it was 4.84%; in experiment [10], 2.76%.

Consider `O=C(Nc1ccc(Oc2ccc3[nH]c(NC(=O)c4ccccc4)nc3c2)cc1)Nc1cc(C(F)(F)F)ccc1F`, for which the inhibition in [1] was 1.16%; in [2], 1.01%; in experiment [3], 1.45%; in [4], 0.3%; in experiment [5] it was 1.8%; in experiment [6] it was 0.29%. The inhibition in experiment [7] worked out at 3.18%; in experiment [8] it was 1.1%; in experiment [9], 4.58%; in experiment [10] it was 3.6%.

For the compound `COc1cccc(/C=N/Nc2ncnc3c2cnn3-c2cccc(OC)c2)c1`, the inhibition in [1] is 1.13%; in experiment [2] it was 1.27%; in experiment [3] it was 1.21%; in [4], 0.12%; in [5], 0.85%; in [6], -0.96%. Also, the inhibition was 0.85% in [7], 5.46% in [8], 4.14% in [9] and 3.43% in [10].

With `CCS(=O)(=O)c1ccc(OC)c(Nc2ncc(-c3cccc(-c4ccccc4F)c3)o2)c1`, the inhibition in experiment [1] is 9.34%; in experiment [2], 0.57%; in [3], 1.3%; in [4] it was 1.13%; in experiment [5] it was 1.66%; in [6], 0.49%. Further, the inhibition in [7] was 0.3%; in experiment [8], -1.89%; in [9], -1.48%; in experiment [10], 0.64%.

On to `CN(C)c1ccc2c(c1)/C(=C/Nc1ccc(S(N)(=O)=O)cc1)C(=O)N2`, for which the inhibition is 11.6% in experiment [1]; 1.77% in experiment [2]; 1.6% in experiment [3]; 0.48% in experiment [4]; 1.56% in [5]; 0.94% in experiment [6]. Further, the inhibition in experiment [7] amounted to 0.89%; in experiment [8] it was 2.02%; in experiment [9], 2.17%; in experiment [10], 0.64%.

In the case of `CNC(=O)c1cncc(/C=C/c2c(C)cccc2C)c1`, the inhibition is 2.19% in experiment [1]; -2.91% in [2]; -3.45% in experiment [3]; -2.57% in experiment [4]; -1.89% in experiment [5]; 1.56% in experiment [6]. The inhibition in experiment [7] is -0.29%; in [8], 3.75%; in experiment [9], 1.62%; in [10], -0.51%.

In the case of `CCC(=O)Nc1ccc(C)c(-c2ccc(C(=O)NCC3CC3)cc2)c1`, the inhibition is 2.1% in experiment [1]; 2.1% in [2]; 1.49% in [3]; -0.25% in [4]; 0.8% in experiment [5]; 0.07% in experiment [6]. Besides, the inhibition in experiment [7] was -0.89%; in [8] it was 5.65%; in experiment [9] it was 3.46%; in experiment [10] it was 0.1%.

As for `CS(=O)(=O)CCNCc1ccc(-c2ccc3ncnc(Nc4ccc(OCc5ccccc5)c(Br)c4)c3c2)o1`, the inhibition in experiment [1] is 2.06%; in experiment [2], -1.58%; in experiment [3], -1.94%; in experiment [4], -3.83%; in experiment [5], -2.95%; in experiment [6], 0.95%. For the same compound, the inhibition was -0.59% in experiment [7], 5.37% in experiment [8], 5.42% in experiment [9] and 0.5% in experiment [10].

For `CCN(CC)Cc1ccc(Nc2nccc(-c3cnn4ncccc34)n2)cc1`, the inhibition is 0.96% in experiment [1]; -0.94% in [2]; 4.26% in experiment [3]; 0.47% in [4]; 17.8% in experiment [5]; 0.22% in [6]. Further, the inhibition in experiment [7] was -5.55%; in experiment [8], 5.27%; in experiment [9], 7.25%; in experiment [10] it was 0.4%.

`c1ccc(-c2n[nH]cc2-c2ccnc(-c3ccc(OCCN4CCOCC4)cc3)c2)nc1`: the inhibition was determined as 1.56% in [1]; 7.85% in experiment [2]; 3.77% in experiment [3]; 2.22% in [4]; 1.97% in [5]; 5.36% in experiment [6]. The inhibition in [7] was 3.85%; in experiment [8], -2.82%; in [9], -2.18%; in experiment [10], 3.17%.
